The text below walks through data of paper PMC9911399, “Two distinct binding modes provide the RNA-binding protein RbFox with extraordinary sequence specificity”.

Positions count from the first letter of the chain named. Whole data set: some 16,000 sequences, median “ka relative to ugcaugu” near 0.096, cut for the highest 2% near 0.35. The full list was thinned out, with the highest values kept by preference.

B1: CCGAUCU (DNA:RNA)
RNA: GGGAGACCGGAAUUCAGAUUGUCCCCGAUCUUUAAAUCCCGUCGUAGCCACCA
DNA 1: CAATCTGAATTCCGGTCTCCC
DNA 2: TGGTGGCTACGACGGGATT
B2: CACUUGA (DNA:RNA)
RNA: B1 RNA with C26A, G27C, A28U, C30G, U31A
DNA 1: CAATCTGAATTCCGGTCTCCC
DNA 2: TGGTGGCTACGACGGGATT
B3: CACUUAG (DNA:RNA)
RNA: B1 RNA with C26A, G27C, A28U, C30A, U31G
DNA 1: CAATCTGAATTCCGGTCTCCC
DNA 2: TGGTGGCTACGACGGGATT
B4: GAAAGCU (DNA:RNA)
RNA: B1 RNA with C25G, C26A, G27A, U29G
DNA 1: CAATCTGAATTCCGGTCTCCC
DNA 2: TGGTGGCTACGACGGGATT
B5: CAGCAUU (DNA:RNA)
RNA: B1 RNA with C26A, A28C, U29A, C30U
DNA 1: CAATCTGAATTCCGGTCTCCC
DNA 2: TGGTGGCTACGACGGGATT
B6: UUAAACA (DNA:RNA)
RNA: B1 RNA with C25U, C26U, G27A, U29A, U31A
DNA 1: CAATCTGAATTCCGGTCTCCC
DNA 2: TGGTGGCTACGACGGGATT
B7: CCUGGCA (DNA:RNA)
RNA: B1 RNA with G27U, A28G, U29G, U31A
DNA 1: CAATCTGAATTCCGGTCTCCC
DNA 2: TGGTGGCTACGACGGGATT
B8: AUGCAGA (DNA:RNA)
RNA: B1 RNA with C25A, C26U, A28C, U29A, C30G, U31A
DNA 1: CAATCTGAATTCCGGTCTCCC
DNA 2: TGGTGGCTACGACGGGATT
B9: AUGCAUC (DNA:RNA)
RNA: B1 RNA with C25A, C26U, A28C, U29A, C30U, U31C
DNA 1: CAATCTGAATTCCGGTCTCCC
DNA 2: TGGTGGCTACGACGGGATT
B10: AUGCAUA (DNA:RNA)
RNA: B1 RNA with C25A, C26U, A28C, U29A, C30U, U31A
DNA 1: CAATCTGAATTCCGGTCTCCC
DNA 2: TGGTGGCTACGACGGGATT
B11: AUGCAUG (DNA:RNA)
RNA: B1 RNA with C25A, C26U, A28C, U29A, C30U, U31G
DNA 1: CAATCTGAATTCCGGTCTCCC
DNA 2: TGGTGGCTACGACGGGATT
B12: GUCCAUC (DNA:RNA)
RNA: GGGAGACCGGAAUUCAGAUUGUCCGUCCAUCUUAAAUCCCGUCGUAGCCACCA
DNA 1: CAATCTGAATTCCGGTCTCCC
DNA 2: TGGTGGCTACGACGGGATT
B13: AUCCAUC (DNA:RNA)
RNA: B12 RNA with G25A
DNA 1: CAATCTGAATTCCGGTCTCCC
DNA 2: TGGTGGCTACGACGGGATT
B14: AACCGUG (DNA:RNA)
RNA: B12 RNA with G25A, U26A, A29G, C31G
DNA 1: CAATCTGAATTCCGGTCTCCC
DNA 2: TGGTGGCTACGACGGGATT
B15: GGCUGGA (DNA:RNA)
RNA: B12 RNA with U26G, C28U, A29G, U30G, C31A
DNA 1: CAATCTGAATTCCGGTCTCCC
DNA 2: TGGTGGCTACGACGGGATT
B16: CUCCGAA (DNA:RNA)
RNA: B12 RNA with G25C, A29G, U30A, C31A
DNA 1: CAATCTGAATTCCGGTCTCCC
DNA 2: TGGTGGCTACGACGGGATT
B17: UGCUACC (DNA:RNA)
RNA: B12 RNA with G25U, U26G, C28U, U30C
DNA 1: CAATCTGAATTCCGGTCTCCC
DNA 2: TGGTGGCTACGACGGGATT
B18: AAAUGCG (DNA:RNA)
RNA: B1 RNA with C25A, C26A, G27A, A28U, U29G, U31G
DNA 1: CAATCTGAATTCCGGTCTCCC
DNA 2: TGGTGGCTACGACGGGATT
B19: UGACUUC (DNA:RNA)
RNA: B12 RNA with G25U, U26G, C27A, A29U
DNA 1: CAATCTGAATTCCGGTCTCCC
DNA 2: TGGTGGCTACGACGGGATT
B20: UCAUAAU (DNA:RNA)
RNA: B1 RNA with C25U, G27A, A28U, U29A, C30A
DNA 1: CAATCTGAATTCCGGTCTCCC
DNA 2: TGGTGGCTACGACGGGATT
B21: ACGUGCG (DNA:RNA)
RNA: B1 RNA with C25A, A28U, U29G, U31G
DNA 1: CAATCTGAATTCCGGTCTCCC
DNA 2: TGGTGGCTACGACGGGATT
B22: AUGCACG (DNA:RNA)
RNA: B12 RNA with G25A, C27G, U30C, C31G
DNA 1: CAATCTGAATTCCGGTCTCCC
DNA 2: TGGTGGCTACGACGGGATT
B23: GUGCACG (DNA:RNA)
RNA: B12 RNA with C27G, U30C, C31G
DNA 1: CAATCTGAATTCCGGTCTCCC
DNA 2: TGGTGGCTACGACGGGATT
B24: UUGCACC (DNA:RNA)
RNA: B12 RNA with G25U, C27G, U30C
DNA 1: CAATCTGAATTCCGGTCTCCC
DNA 2: TGGTGGCTACGACGGGATT
B25: UUGCCCG (DNA:RNA)
RNA: B1 RNA with C25U, C26U, A28C, U29C, U31G
DNA 1: CAATCTGAATTCCGGTCTCCC
DNA 2: TGGTGGCTACGACGGGATT
B26: AUCCACG (DNA:RNA)
RNA: B12 RNA with G25A, U30C, C31G
DNA 1: CAATCTGAATTCCGGTCTCCC
DNA 2: TGGTGGCTACGACGGGATT
B27: GUGCACC (DNA:RNA)
RNA: B12 RNA with C27G, U30C
DNA 1: CAATCTGAATTCCGGTCTCCC
DNA 2: TGGTGGCTACGACGGGATT
B28: UUGCACG (DNA:RNA)
RNA: B12 RNA with G25U, C27G, U30C, C31G
DNA 1: CAATCTGAATTCCGGTCTCCC
DNA 2: TGGTGGCTACGACGGGATT
B29: AUGCACC (DNA:RNA)
RNA: B12 RNA with G25A, C27G, U30C
DNA 1: CAATCTGAATTCCGGTCTCCC
DNA 2: TGGTGGCTACGACGGGATT
B30: GUGUCUU (DNA:RNA)
RNA: B12 RNA with C27G, C28U, A29C, C31U
DNA 1: CAATCTGAATTCCGGTCTCCC
DNA 2: TGGTGGCTACGACGGGATT
B31: UGAUGGG (DNA:RNA)
RNA: GGGAGACCGGAAUUCAGAUUGUCCUGAUGGGUUAAAUCCCGUCGUAGCCACCA
DNA 1: CAATCTGAATTCCGGTCTCCC
DNA 2: TGGTGGCTACGACGGGATT

The target of this assay is T1, RBFOX1 RRM RbFoxmut (Fox-RRM*) (Homo sapiens, UniProt Q9NWB1 109-208, R118D;E147R;N151S;E152T).
T1 sequence: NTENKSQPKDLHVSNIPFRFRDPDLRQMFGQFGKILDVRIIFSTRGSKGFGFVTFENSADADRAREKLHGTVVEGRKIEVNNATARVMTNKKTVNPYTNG
The experiment in a line: EMSA; HiTS-Eq, 1 nM pool, 10 min; buffer printed only for the single-RNA assays: 10 mM Tris pH 7.5, 150 mM NaCl, 3.4 mM EDTA, 0.001% NP-40, 30 C. Particulars: tags: His6 N-terminal (pET28a); label: 5' 32P. The method in brief: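 Purified wild-type or mutant RbFox RRM at increasing concentrations was equilibrated with 1 nM of 5′-radiolabelled RNA carrying 7 randomized nucleotides for 10 min in 50 µL. Unbound RNA was separated by 8% native PAGE and sequenced. Relative association constants came from read-count changes of each RNA species compared with the control reaction, normalised to the cognate motif.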
On the technique in general: In EMSA bound probe runs differently from free probe, usually more slowly.
As for B1, the binding signal is 0.0341 KA relative to UGCAUGU.
In the case of B2, the binding signal is 0.114 KA relative to UGCAUGU.
Next, B3: 0.16 KA relative to UGCAUGU; B4: 0.0545 KA relative to UGCAUGU; B5: 0.107 KA relative to UGCAUGU.
Next, B6: 0.0699 KA relative to UGCAUGU; B7: 0.148 KA relative to UGCAUGU.
In the case of B8, the binding signal was 0.125 KA relative to UGCAUGU.
For the molecule B9, the binding signal is 0.446 KA relative to UGCAUGU.
As to B10, the binding signal was 0.161 KA relative to UGCAUGU.
As for B11, the binding signal is 0.951 KA relative to UGCAUGU.
On to B12, for which the binding signal was 0.0764 KA relative to UGCAUGU.
Turning to B13, the binding signal is 0.1 KA relative to UGCAUGU.
In the case of B14, the binding signal was 0.109 KA relative to UGCAUGU.
The result for B15 reads 0.0732 KA relative to UGCAUGU.
In the case of B16, the binding signal was 0.104 KA relative to UGCAUGU.
Next, B17: 0.147 KA relative to UGCAUGU; B18: 0.104 KA relative to UGCAUGU.
B19: the binding signal was 0.0822 KA relative to UGCAUGU.
For the molecule B20, the binding signal is 0.103 KA relative to UGCAUGU.
Next, B21: 0.182 KA relative to UGCAUGU.
As for B22, the binding signal was 0.551 KA relative to UGCAUGU.
Next, B23: 0.66 KA relative to UGCAUGU; B24: 0.181 KA relative to UGCAUGU.
As for B25, the binding signal was 0.178 KA relative to UGCAUGU.
As to B26, the binding signal was 0.135 KA relative to UGCAUGU.
As to B27, the binding signal was 0.167 KA relative to UGCAUGU.
Consider B28, for which the binding signal is 0.612 KA relative to UGCAUGU.
The result for B29 reads 0.132 KA relative to UGCAUGU; that for B30, 0.101 KA relative to UGCAUGU.
For B31, the binding signal is 0.0449 KA relative to UGCAUGU.
